Hits are enriched below; roughly 1.8% of the tested compounds scored in any of these assays.
LGR2 antag – blocks bursicon-induced cAMP signaling via Drosophila LGR2 | HEK293 LGR2, CRE-luciferase, bursicon-stimulated, 4 h | inhibition, % at 9.99 µM | AID 720647 | 380,000 tested, 0.35% active;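 active = drop in luminescence signal, shown as inhibition above about 50% in the replicate tests, limit read from the data, passing the limit was not always enough; inconclusive = probably only some replicates passing the limit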;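 also: agonist challenge used bursicon conditioned medium at about half maximal strength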
RAD54 branch – blocks human RAD54 Holliday junction branch migration. Q92698. FAM/BHQ fluorescence. inhibition, % at 10.4 µM. 360,000 tested, 0.14% active;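 active = mean normalized replicate activity at least 40 and at least half of replicates scoring 40 or more; inconclusive = only one of the two criteria met; inactive = mean below 40 and under half of replicates reaching 40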;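 also: inhibitors cause a drop in the FAM fluorescence signal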
Target sequence (Q92698 whole entry, looked up): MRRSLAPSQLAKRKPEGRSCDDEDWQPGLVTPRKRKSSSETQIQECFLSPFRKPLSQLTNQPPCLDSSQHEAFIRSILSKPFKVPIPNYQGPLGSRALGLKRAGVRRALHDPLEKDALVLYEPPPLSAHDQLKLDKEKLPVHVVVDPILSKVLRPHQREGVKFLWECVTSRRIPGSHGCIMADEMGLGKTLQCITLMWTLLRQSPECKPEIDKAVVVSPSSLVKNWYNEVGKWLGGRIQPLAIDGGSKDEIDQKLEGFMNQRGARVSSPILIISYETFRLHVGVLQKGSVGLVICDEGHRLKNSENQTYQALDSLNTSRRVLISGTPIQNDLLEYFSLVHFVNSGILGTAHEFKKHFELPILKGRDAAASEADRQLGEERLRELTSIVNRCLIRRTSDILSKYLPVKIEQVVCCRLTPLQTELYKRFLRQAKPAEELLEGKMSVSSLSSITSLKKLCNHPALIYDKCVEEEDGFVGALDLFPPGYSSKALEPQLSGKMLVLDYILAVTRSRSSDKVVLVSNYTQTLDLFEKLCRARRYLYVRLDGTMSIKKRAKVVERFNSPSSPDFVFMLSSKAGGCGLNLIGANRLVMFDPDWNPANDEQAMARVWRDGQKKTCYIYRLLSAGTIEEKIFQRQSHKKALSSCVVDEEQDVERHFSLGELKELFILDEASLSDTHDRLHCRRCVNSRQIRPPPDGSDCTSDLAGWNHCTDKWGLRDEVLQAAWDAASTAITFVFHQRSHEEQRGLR
GSIS activator – GLuc luminescence reporter in INS-1E cells, primary screen for activators of glucose-dependent secretion of insulin. 370,000 tested, 0.61% active. INS-1E GLuc reporter insulin secretion, 2-3 h. activation, % at 16.6 µM. AID 743287;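 active = lowest replicate activation of at least 40%, so every replicate reaches that level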
CFTR F508del cor – CFTR F508del correction in bronchial cells; CFBE cells, YFP halide quenching; stimulated with forskolin plus potentiator P3; % fluorescence drop versus neutral controls; activity (quench increase), % at 7.58 µM; 350,000 tested, 0.36% active;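 active = mean added fluorescence quench of at least 8% versus neutral control, with both replicates also reaching 8%; inconclusive = only one of the mean or replicate conditions met; inactive = mean below 8% and not both replicates reaching 8%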;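 also: cells transiently co-express mutant CFTR-F508del with the halide-sensitive YFP; corrector assay measuring rescue of mutant channel to the surface after 24 h compound exposure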
EWS-Fli block – blocks EWS/Fli oncoprotein-driven transcription; A673 NR0B1-luciferase reporter, viability-normalised; inhibition, % at 12.6 µM; 350,000 tested, 0.67% active; AID 651661;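 active = mean inhibition of at least 50% after viability correction, with every replicate also passing that limit; inconclusive = mean reaches 50% but only one of two replicates passes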;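 also: firefly luciferase signal divided by Alamar Blue viability fluorescence both relative to DMSO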
RAD52 inh – blocks human RAD52 DNA annealing; inhibition, % at 18.7 µM; AID 651710; 360,000 tested, 0.46% active; P43351; recombinant RAD52 DNA annealing, FRET fluorescence;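 active = every replicate showing at least 50% inhibition; inconclusive = mean inhibition at least 50% but not in every replicate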
Of the large screens only hits and unclear results are named; the others gave an inactive call.

CO[C@H]1CN(C)C(=O)c2cc(NC(=O)Nc3cc(Cl)cc(Cl)c3)ccc2OC[C@@H](C)NC[C@@H]1C	RAD52 inh 59 (no result: LGR2 antag, RAD54 branch)
CO[C@@H]1CN(C)C(=O)c2cc(NC(=O)Nc3cc(Cl)cc(Cl)c3)ccc2OC[C@@H](C)NC[C@@H]1C	none (no result: RAD54 branch, RAD52 inh)
COc1ccc(S(=O)(=O)N2CCCCN3[C@H](CO)[C@H](c4ccc(C5=CCCC5)cc4)[C@H]3C2)cc1	none (no result: RAD52 inh)
CCCCCCCCCCn1c2c(c(=N)c3c1CCC3)CCC2	GSIS activator 339 (no result: LGR2 antag, CFTR F508del cor, EWS-Fli block, RAD52 inh)
COc1ccc2c(c1)[nH]c1c(=O)n(/N=C/c3ccc(OC)c(CN4CCCC4)c3)cnc12	CFTR F508del cor 9.2
Cc1cccc(N(Cc2ccccc2)C(=O)CCl)c1	GSIS activator 97.2, EWS-Fli block 52.2 (no result: RAD54 branch)
Cc1ccc(O)c(CP(=O)(c2ccccc2)c2ccccc2)c1	GSIS activator 44
COc1cc(OC)cc(C(=O)N2CC(=O)Nc3ccccc32)c1	CFTR F508del cor 8.7
CCOC(=O)CN(Cc1sccc1C)C(=O)Nc1ccc(OC)cc1OC	GSIS activator 41.8 (no result: RAD54 branch, CFTR F508del cor, EWS-Fli block, RAD52 inh)
CCOc1cc(/C=C2\COc3ccccc3C2=O)cc(Br)c1OCC(=O)N(C)C	EWS-Fli block 63
C[C@@H]1CCCCO[C@@H](CN(C)Cc2ccc(Cl)c(Cl)c2)[C@@H](C)CN([C@H](C)CO)C(=O)c2cc(NC(=O)CCCN(C)C)ccc2O1	none
COc1ccc(N2C(=O)CC(c3ccc([N+](=O)[O-])cc3)C2=O)cc1 (stereo not drawn)	none
O=C(C[C@@H]1C=C[C@H](NC(=O)CN2CCOCC2)[C@H](CO)O1)NCCc1ccccc1	none
COc1ccc(C2=NOC(C(=O)NCc3ccc(F)cc3)C2)cc1OC (stereo not drawn)	CFTR F508del cor 8.7
CCOC(=O)c1sc2nc(Cc3ccc(Cl)cc3)[nH]c(=S)c2c1C	CFTR F508del cor 12 (no result: RAD54 branch)
COc1ccccc1NC(=O)CN1CCN(CC(=O)Nc2ccc(OCc3ccccc3)cc2)CC1	none (no result: LGR2 antag, GSIS activator, CFTR F508del cor, EWS-Fli block, RAD52 inh)
COc1cccc2c1C(=O)c1c(O)c3c(c(O)c1C2=O)CC(O)(C(C)=O)CC3OC1CC(O)C(O)C(C)O1 (stereo not drawn)	CFTR F508del cor 19.4 (no result: LGR2 antag, RAD54 branch, GSIS activator)
CC(C)(C)c1ccc(C2CC2C(=O)N/N=C\c2ccc[nH]2)cc1 (stereo not drawn)	GSIS activator 59, EWS-Fli block 62 (no result: RAD54 branch)
Cc1ccc2[nH]c(C(=O)N/N=C/c3ccccc3O)c(C)c2c1	CFTR F508del cor 8.4
CCOC(=O)N1CCN(C(=O)C2CCN(S(=O)(=O)c3ccc(Cl)cc3)CC2)CC1	none (no result: LGR2 antag, GSIS activator, CFTR F508del cor, EWS-Fli block, RAD52 inh)
OC[C@@H]1CN(Cc2ccc(-c3ccccc3)cc2)C[C@H](n2cnc3c(NC4CC4)ncnc32)O1	CFTR F508del cor 8.6
C=CCn1c(SCC(=O)c2[nH]c(C)c(C(=O)OC)c2C)nc2scc(-c3ccc(OC)c(OC)c3)c2c1=O	EWS-Fli block 60.5 (no result: LGR2 antag, RAD54 branch, GSIS activator, CFTR F508del cor)
CC(=O)N1CCc2c(sc(NC(=O)c3ccc4c(c3)OCCO4)c2C#N)C1	CFTR F508del cor 10
C[C@H]1CN([C@@H](C)CO)S(=O)(=O)c2ccc(C#Cc3ccccc3)cc2O[C@H]1CN(C)C(=O)CN(C)C	RAD52 inh 70
CCS(=O)(=O)N1Cc2cc(C(=O)NCC3CC3)nc(-c3cccc(-c4cccnc4)c3)c2[C@H]1CCO	none (no result: RAD54 branch)
C[C@H]1CN([C@@H](C)CO)C(=O)c2cc(NC(=O)CCCCCC(=O)Nc3ccccc3N)ccc2O[C@H]1CN(C)Cc1ccc(Cl)c(Cl)c1	none
COCCNC(=O)C1CCCN(C(=O)c2ccc3sccc3c2)CC1 (stereo not drawn)	CFTR F508del cor 8.5
Cc1cccn2cc(CCNS(=O)(=O)c3cccs3)nc12	GSIS activator 42
Cc1cc(Br)c(OCc2ccc(C(=O)N/N=C/c3ccc[nH]3)cc2)c(Br)c1	EWS-Fli block 58
COc1ccc(-c2nc(-c3cccnc3)no2)cc1OC	GSIS activator 58
O=C(OC1CCOC1=O)c1cc(-c2cccs2)nc2ccccc12 (stereo not drawn)	GSIS activator 58.9
Cn1c(=O)oc2cc(S(=O)(=O)N3CCCc4ccccc43)ccc21	EWS-Fli block 59 (no result: GSIS activator)
Cc1c(O)c(CN2CCCCC2)cc2c1oc(=O)c1ccccc12	none (no result: RAD54 branch, CFTR F508del cor, EWS-Fli block, RAD52 inh)
CN1c2ccc(-c3cccc(C#N)c3)cc2[C@H]2[C@H](CCN2C(=O)C2CCCC2)[C@H]1CO	none (no result: RAD54 branch)
COCC(=O)Nc1ccc2c(c1)[C@@H]1C[C@H](CC(=O)NCc3ccccc3OC)O[C@@H](CO)[C@@H]1O2	none
Cc1ccc(C(=O)NC2CCCCN(C)C2=O)cc1 (stereo not drawn)	none (no result: RAD54 branch)
CCCN(C)C[C@@H]1Oc2cc(C#Cc3ccncc3)ccc2S(=O)(=O)N([C@H](C)CO)C[C@@H]1C	EWS-Fli block 66
COc1cccc(NC(=O)CN(C)C(=O)CN2C(=O)NC3(CCCC3)C2=O)c1	none
COc1ccc(OC)c(/C=C(\NC(=O)c2ccccc2)C(=O)N/N=C/c2ccc(C)s2)c1	none (no result: LGR2 antag, GSIS activator, CFTR F508del cor, EWS-Fli block, RAD52 inh)
Cc1ccc(-c2csc3nc(C)n(N)c(=O)c23)cc1	none
O=S(=O)(c1ccc(Br)cc1)N1CCCc2ccccc21	CFTR F508del cor 11
COc1ccc(OCc2n(CC(=O)OC3CC(C)CCC3C(C)C)c3ccccc3[n+]2C)cc1 (stereo not drawn)	GSIS activator 271.2, EWS-Fli block 53.1
C[C@@H]1CN([C@@H](C)CO)S(=O)(=O)c2ccc(-c3ccccc3)cc2O[C@@H]1CN(C)Cc1ccncc1	none
CN(C)C(=O)c1cccc(-c2cnc3c(NC=O)cc(-c4cccc(C(F)(F)F)c4)cn23)c1	none
NC(=O)CSc1nc(-c2ccccc2)c(-c2ccccc2)o1	GSIS activator 73 (no result: CFTR F508del cor, EWS-Fli block, RAD52 inh)
CCn1cc(C(c2ccccc2)C(C(C)=O)[N+](=O)[O-])c2ccccc21 (stereo not drawn)	none
O=C(Nc1ccccc1F)N1CC(=O)N2[C@@H](CO)[C@H](c3ccc(-c4ccccc4)cc3)[C@@H]2C1	none (no result: RAD54 branch)
CCOc1ccc(NC(=O)[C@@H](NC(=O)OCc2ccccc2)[C@@H](C)CC)cc1	GSIS activator 49 (no result: RAD54 branch, CFTR F508del cor, EWS-Fli block, RAD52 inh)
NC[C@H](Cc1ccccc1)NCCCCC1CCCCC1	none
COc1ccc(C2c3cc4c(cc3OC(N3CCOCC3)C2C)OCO4)c(OC)c1 (stereo not drawn)	EWS-Fli block 60 (no result: RAD54 branch)
O=C(N/N=C/c1ccccc1)c1[nH]c2ccc(Br)cc2c1-c1ccccc1	EWS-Fli block 76 (no result: RAD54 branch)
CCC(=O)OC1c2ccccc2C(=O)N1Cc1ccccc1 (stereo not drawn)	none
C[C@@H]1CN([C@@H](C)CO)C(=O)c2cc(NS(=O)(=O)c3cccs3)ccc2O[C@@H](C)CCCCO[C@H]1CN(C)Cc1ccncc1	none
COc1ccccc1C#Cc1ccc2c(c1)O[C@H](CN(C)Cc1cccnc1)[C@H](C)CN([C@H](C)CO)S2(=O)=O	none
C[C@@H]1CN([C@@H](C)CO)C(=O)c2cc(NS(=O)(=O)c3cn(C)cn3)ccc2O[C@@H](C)CCCCO[C@@H]1CN(C)S(=O)(=O)c1cccs1	none
COC(=O)C[C@@H]1C=C[C@@H](NC(=O)C2CCC2)[C@@H](CO)O1	none (no result: RAD54 branch)
Cc1ccc(S(=O)(=O)Nc2ccc3c(c2)C(=O)N([C@H](C)CO)C[C@H](C)[C@@H](CN(C)CC2CCCCC2)OCCCC[C@@H](C)O3)cc1	none
CCN1CCN(Cc2ccc(NC(=O)c3ccc(C)c(NC(=O)c4cc(-c5ccc(Br)cc5)n[nH]4)c3)cc2C(F)(F)F)CC1	EWS-Fli block 54
Nc1nc(NCCO)nc(N2CCCCCC2)c1[N+](=O)[O-]	none (no result: RAD54 branch)
COc1cc(OC)c(/C=N/NC(N)=S)cc1Br	none (no result: RAD54 branch, CFTR F508del cor)
